# Measured values published in PubChem BioAssay.
# The source made the active and inactive calls.
# Legend:
# [1] = binders of probe aFSTL3 on microarray, primary screen, stem cell growth factor project, biochemical, small-molecule microarray, fluorescence 635/667 (AID 1064); conditions: higher = more signal;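 further: measures binding of the biotinylated anti-FSTL3 antibody to printed compounds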
# [2] = binders from COS7 lysate, DM2A8 probe, primary screen, torsin A project, cell lysate, small-molecule microarray, fluorescence 635/667 (AID 1065); conditions: higher = more signal, COS7 lysate expressing mutant human TOR1A
# [3] = binders of probe aFGF2 on microarray, primary screen, stem cell growth factor project, biochemical, small-molecule microarray, fluorescence 635/667 (AID 1067); conditions: higher = more signal;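 further: measures binding of biotinylated aFGF2 protein to printed compounds on slides; z-score merges feature fluorescence and signal-to-noise across triplicate slides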
# [4] = binders of probe aFGF10 on microarray, primary screen, stem cell growth factor project, biochemical, small-molecule microarray, fluorescence 635/667 (AID 1071); conditions: higher = more signal;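 further: score merges 667 nm spot intensity and signal to noise from triplicate slides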
# [5] = molecular target: Neurogenic locus notch homolog protein 2 (Homo sapiens) (UniProt Q04721); experiment: Notch2 binders on small-molecule microarrays, primary screen, biochemical, small-molecule microarray, 635 nm fluorescence, stem cell growth factors (AID 1073); conditions: Notch2 binding, higher = more signal
# Neurogenic locus notch homolog protein 2 (Homo sapiens), sequence (Q04721 whole entry, looked up, canonical isoform): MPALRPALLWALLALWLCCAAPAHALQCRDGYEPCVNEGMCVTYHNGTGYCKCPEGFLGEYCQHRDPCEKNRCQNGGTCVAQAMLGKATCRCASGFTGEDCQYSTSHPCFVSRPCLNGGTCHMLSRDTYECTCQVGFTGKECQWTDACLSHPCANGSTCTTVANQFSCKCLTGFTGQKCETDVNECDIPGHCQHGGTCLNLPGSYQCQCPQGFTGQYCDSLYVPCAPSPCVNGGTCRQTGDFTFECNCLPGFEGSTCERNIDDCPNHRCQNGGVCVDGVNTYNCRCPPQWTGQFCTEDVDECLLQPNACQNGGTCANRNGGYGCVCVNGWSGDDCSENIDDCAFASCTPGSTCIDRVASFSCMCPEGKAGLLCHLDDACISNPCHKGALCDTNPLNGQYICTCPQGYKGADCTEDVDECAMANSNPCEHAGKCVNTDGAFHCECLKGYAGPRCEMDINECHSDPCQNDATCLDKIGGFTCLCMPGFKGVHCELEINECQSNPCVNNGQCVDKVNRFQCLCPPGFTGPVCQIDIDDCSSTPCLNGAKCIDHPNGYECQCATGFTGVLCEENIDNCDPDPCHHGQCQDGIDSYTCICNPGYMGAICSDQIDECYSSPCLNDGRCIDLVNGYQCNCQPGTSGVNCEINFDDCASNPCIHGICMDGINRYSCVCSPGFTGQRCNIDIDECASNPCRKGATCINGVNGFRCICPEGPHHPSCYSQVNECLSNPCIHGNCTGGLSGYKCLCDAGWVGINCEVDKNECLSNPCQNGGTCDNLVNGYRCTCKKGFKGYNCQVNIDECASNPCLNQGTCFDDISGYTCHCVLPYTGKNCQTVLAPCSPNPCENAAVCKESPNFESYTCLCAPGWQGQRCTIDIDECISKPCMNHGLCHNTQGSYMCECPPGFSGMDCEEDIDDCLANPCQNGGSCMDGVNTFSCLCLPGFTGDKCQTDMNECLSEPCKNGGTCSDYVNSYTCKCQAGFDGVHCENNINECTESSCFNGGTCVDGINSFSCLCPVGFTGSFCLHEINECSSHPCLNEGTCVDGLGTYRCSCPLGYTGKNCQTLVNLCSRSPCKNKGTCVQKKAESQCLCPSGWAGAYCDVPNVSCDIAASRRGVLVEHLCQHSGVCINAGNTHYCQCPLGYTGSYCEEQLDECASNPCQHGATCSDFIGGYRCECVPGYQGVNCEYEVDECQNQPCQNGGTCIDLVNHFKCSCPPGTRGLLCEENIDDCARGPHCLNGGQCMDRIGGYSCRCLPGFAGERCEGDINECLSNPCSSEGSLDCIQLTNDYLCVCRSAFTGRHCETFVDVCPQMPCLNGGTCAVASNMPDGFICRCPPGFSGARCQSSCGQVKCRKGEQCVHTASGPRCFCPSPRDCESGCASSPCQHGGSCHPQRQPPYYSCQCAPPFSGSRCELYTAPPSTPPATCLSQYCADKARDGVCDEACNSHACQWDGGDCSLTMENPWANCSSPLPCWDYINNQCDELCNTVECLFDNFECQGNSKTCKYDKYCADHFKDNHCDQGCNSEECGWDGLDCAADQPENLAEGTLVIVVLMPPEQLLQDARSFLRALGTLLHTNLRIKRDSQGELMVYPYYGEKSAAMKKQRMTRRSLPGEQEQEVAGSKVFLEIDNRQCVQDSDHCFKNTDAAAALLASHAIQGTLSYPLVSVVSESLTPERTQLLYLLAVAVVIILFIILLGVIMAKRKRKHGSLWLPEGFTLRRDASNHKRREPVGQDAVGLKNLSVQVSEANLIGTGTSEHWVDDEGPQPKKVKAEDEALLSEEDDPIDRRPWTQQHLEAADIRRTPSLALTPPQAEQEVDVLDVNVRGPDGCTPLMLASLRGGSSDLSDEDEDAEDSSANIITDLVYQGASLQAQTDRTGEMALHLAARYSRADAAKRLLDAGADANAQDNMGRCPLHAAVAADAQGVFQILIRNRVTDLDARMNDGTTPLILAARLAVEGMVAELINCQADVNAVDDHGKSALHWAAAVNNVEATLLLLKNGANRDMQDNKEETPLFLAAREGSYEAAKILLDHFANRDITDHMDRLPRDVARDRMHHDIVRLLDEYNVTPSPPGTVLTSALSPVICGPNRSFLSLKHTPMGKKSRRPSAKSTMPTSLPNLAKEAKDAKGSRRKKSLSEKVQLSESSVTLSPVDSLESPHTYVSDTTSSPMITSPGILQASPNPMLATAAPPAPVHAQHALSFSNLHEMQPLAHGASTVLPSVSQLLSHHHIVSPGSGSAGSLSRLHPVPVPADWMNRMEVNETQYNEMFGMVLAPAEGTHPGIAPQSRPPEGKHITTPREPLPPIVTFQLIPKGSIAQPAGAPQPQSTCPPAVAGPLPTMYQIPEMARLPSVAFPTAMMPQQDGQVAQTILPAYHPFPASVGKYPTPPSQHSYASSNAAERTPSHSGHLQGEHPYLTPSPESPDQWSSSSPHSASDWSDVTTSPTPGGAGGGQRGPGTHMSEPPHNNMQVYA
# [6] = molecular target: Pro-neuregulin-1, membrane-bound isoform (Homo sapiens) (UniProt Q02297); experiment: NRG1 binders on small-molecule microarrays, primary screen, psychiatric disease protein project, biochemical, small-molecule microarray, fluorescence 635/667 (AID 1075); conditions: NRG1 binding, 635 nm fluorescence, higher = more signal;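 further: score combines 667 nm spot fluorescence with signal to noise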
# Pro-neuregulin-1, membrane-bound isoform (Homo sapiens), sequence (Q02297 whole entry, looked up, the tested form may be a part, canonical isoform): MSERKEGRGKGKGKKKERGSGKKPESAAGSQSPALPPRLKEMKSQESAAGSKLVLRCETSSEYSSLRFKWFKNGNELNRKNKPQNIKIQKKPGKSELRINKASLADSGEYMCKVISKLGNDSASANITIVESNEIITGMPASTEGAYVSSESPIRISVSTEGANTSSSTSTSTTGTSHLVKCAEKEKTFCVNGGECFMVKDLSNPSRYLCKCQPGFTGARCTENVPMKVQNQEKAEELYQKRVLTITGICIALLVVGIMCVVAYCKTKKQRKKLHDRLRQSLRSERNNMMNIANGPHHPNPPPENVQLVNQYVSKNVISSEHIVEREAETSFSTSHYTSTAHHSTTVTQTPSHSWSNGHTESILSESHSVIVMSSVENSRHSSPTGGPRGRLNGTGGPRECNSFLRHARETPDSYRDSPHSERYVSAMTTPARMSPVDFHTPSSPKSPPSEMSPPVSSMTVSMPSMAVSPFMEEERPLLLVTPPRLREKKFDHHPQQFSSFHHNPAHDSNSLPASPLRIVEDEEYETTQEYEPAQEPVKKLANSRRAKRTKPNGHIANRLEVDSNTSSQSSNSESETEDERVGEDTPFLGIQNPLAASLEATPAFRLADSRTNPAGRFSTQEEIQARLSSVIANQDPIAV
# [7] = tested on: Neuregulin-1 EGF-like domain; experiment: binders of neuregulin-1 EGF-like domain, primary screen, biochemical, small-molecule microarray, 635 nm fluorescence (AID 1081); conditions: small-molecule microarray binding, higher = more signal;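 further: binding of the protein to compounds printed on small-molecule microarray slides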
# [8] = FRG1 promoter luciferase signal modulators, primary screen, FRG1 inhibition for FSHD, cell-based, C2C12 myotubes, firefly/Renilla luciferase, luminescence (AID 1084); conditions: higher = more signal, called active from +8 up or from −8 down
# [9] = binders of probe aFST on microarray, primary screen, stem cell growth factor project, biochemical, small-molecule microarray, fluorescence 635/667 (AID 1086); conditions: higher = more signal;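 further: score merges 667 nm fluorescence with signal-to-noise of each printed compound spot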
# [10] = binders of probe aHhip on microarray, primary screen, stem cell growth factor project, biochemical, small-molecule microarray, fluorescence 635/667 (AID 1087); conditions: higher = more signal;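 further: score merges spot fluorescence at 667nm with spot signal to noise ratio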
Compound,composite z-score [1],composite z-score [2],composite z-score [3],composite z-score [4],composite z-score [5],composite z-score [6],composite z-score [7],z-score [8],composite z-score [9],composite z-score [10]
C=CCC(OC(C)=O)[C@@H]1[C@@H](N(Cc2ccc(-c3ccccc3)cc2)C(=O)c2cccc3ccccc23)c2cc(OCCCO)ccc2N1C(=O)Cc1ccc2ccccc2c1 (stereo not given in full),-0.144,0.407,-0.0445,0.237,-0.101,-0.278,-0.621,-0.873 (inactive),-0.0377,0.154
O=C1O[C@@H](c2ccccc2)[C@@H](c2ccccc2)N2[C@@H](c3ccccc3OCCO)[C@]3(C(=O)Nc4ccccc43)[C@@H](C(=O)NC[C@H](O)c3ccccc3)[C@H]12,0.421,0.98,-0.0937,0.0718,-0.843,0.551,1.2,-2.8 (inactive),-0.127,-0.226
COCCOC(=O)N1C(=O)[C@@]2(c3cc(C#CC4(O)CCCCCC4)ccc31)[C@H](C(=O)N1CCCCCCC1)[C@H]1C(=O)O[C@H](c3ccccc3)[C@H](c3ccccc3)N1[C@@H]2c1ccc(OCCO)cc1,3.43,1.62,0.79,1.2,1.26,2.18,1.24,-3.21 (inactive),3.29,1.77
COc1ccc(CCNC(=O)[C@@]2(Sc3ccc(C)cc3)CC(=O)N(Cc3cc(C(F)(F)F)cc(C(F)(F)F)c3)[C@@H]2c2ccc(CO)cc2I)cc1,0.332,-0.671,-0.0894,-0.0189,-0.632,0.899,1.07,0.214 (inactive),0.582,-0.271
C=CCOC(=O)[C@@H]1[C@H]2C(=O)O[C@H](c3ccccc3)[C@H](c3ccccc3)N2[C@H](c2ccc(OCCOC(=O)[C@H]3C[C@H]4C(=O)N[C@@H](CCCCN(C)C)C(=O)N4[C@H]3c3cccc(OCCO)c3)cc2)[C@@]12C(=O)Nc1ccc(I)cc12,0.0594,1.24,-0.0308,0.526,0.59,1.55,1.32,0.842 (inactive),0.312,0.064
C=C[C@H](COC(C)=O)NS(=O)(=O)c1ccc(Br)cc1,-0.127,-0.256,-0.151,-0.286,-0.506,0.241,0.656,1.54 (inactive),0.0509,-0.0618
[N-]=[N+]=Nc1ccccc1C[C@]1(C(=O)NCc2ccccc2)N=C(c2ccc(OCCCO)cc2)O[C@H]1c1ccccc1,0.0843,0.984,0.0898,0.584,1.61,1.86,1.2,-2.1 (inactive),1.22,0.0515
COC(=O)C[C@H]1O[C@]2(C(=O)N(C)c3ccccc32)[C@@H](C)[C@@H]1[Si](C)(C)c1ccc(C)cc1,-0.361,0.285,0.033,0.453,0.778,0.274,0.815,-2.37 (inactive),0.512,0.28
COc1ccc([Si](C)(C)[C@@H]2[C@@H](CCO)O[C@]3(C(=O)N(Cc4cccc(N5C(=O)c6cccc7cccc5c67)c4)c4ccccc43)[C@H]2C)cc1,0.385,-0.106,-0.156,0.691,-0.314,0.779,0.966,-0.34 (inactive),-0.0576,-0.236
C#CCNC(=O)[C@H](Cc1ccccc1)NC(=O)[C@@H](N=[N+]=[N-])C(C)C,-0.57,-0.003,-0.0894,0.334,1.04,0.452,1.08,0.171 (inactive),0.16,-0.409
O=C1OCC=C[C@H]2OC34C=CCN(c5ccc(Cl)cc5)C(=O)[C@H]3N(CCCCCO)C(=O)[C@@H]4[C@@H]12 (stereo not given in full),0.716,1.77,-0.163,-0.815,-1.07,-0.0571,1.06,-0.633 (inactive),-0.354,-0.236
C=C(CCCC)/C(=C/C[C@@H](OC(=O)c1ccncc1)c1cccc(OCCO)c1)c1cnc2ccccc2c1,0.186,0.935,0.049,1.03,1.3,0.972,1.13,2.51 (inactive),0.0095,0.443
COC1(C)CN(Cc2ccccc2Br)[C@H](/C=C/c2ccccc2)[C@H](Cc2ccccc2)O1 (stereo not given in full),-0.366,0.115,-0.194,-0.0452,-0.669,-0.435,-0.426,-0.916 (inactive),-0.317,0.0373
O=C1c2ccccc2[C@@]2(Cc3ccccc3N(C3CC3)C2=O)[C@H](c2ccc(CO)cc2)N1C1CCCCC1,-0.0266,-0.625,-0.0325,-0.015,-0.119,0.123,-0.716,0.291 (inactive),-0.0416,-0.0994
COC(=O)C1(Cc2ccccc2)C=C2C(=C(c3ccccc3)C(=O)C2C)CN1 (stereo not given),2.22,0.0069,0.731,1.21,1.19,1.45,1.01,0.943 (inactive),1.87,2.63
COCCOC(=O)N1C(=O)[C@@]2(c3cc(C#CCNC(N)=O)ccc31)[C@H](C(=O)N1CCCCCCC1)[C@H]1C(=O)O[C@H](c3ccccc3)[C@H](c3ccccc3)N1[C@@H]2c1ccc(O)cc1,0.333,0.189,-0.0557,0.159,0.845,0.571,0.596,-0.134 (inactive),0.706,0.0066
